# Measured values published in the supplement of paper PMC3334620.
# In all, about 33,000 sequences were measured (“E-score (-0.5 to 0.5)”: median about -0.012, highest 2% from about 0.29 on). Shown is part of a subset that was picked to be rich in the highest values.
# Target: T1, Ybr033w (UniProt P38073)
# T1 sequence: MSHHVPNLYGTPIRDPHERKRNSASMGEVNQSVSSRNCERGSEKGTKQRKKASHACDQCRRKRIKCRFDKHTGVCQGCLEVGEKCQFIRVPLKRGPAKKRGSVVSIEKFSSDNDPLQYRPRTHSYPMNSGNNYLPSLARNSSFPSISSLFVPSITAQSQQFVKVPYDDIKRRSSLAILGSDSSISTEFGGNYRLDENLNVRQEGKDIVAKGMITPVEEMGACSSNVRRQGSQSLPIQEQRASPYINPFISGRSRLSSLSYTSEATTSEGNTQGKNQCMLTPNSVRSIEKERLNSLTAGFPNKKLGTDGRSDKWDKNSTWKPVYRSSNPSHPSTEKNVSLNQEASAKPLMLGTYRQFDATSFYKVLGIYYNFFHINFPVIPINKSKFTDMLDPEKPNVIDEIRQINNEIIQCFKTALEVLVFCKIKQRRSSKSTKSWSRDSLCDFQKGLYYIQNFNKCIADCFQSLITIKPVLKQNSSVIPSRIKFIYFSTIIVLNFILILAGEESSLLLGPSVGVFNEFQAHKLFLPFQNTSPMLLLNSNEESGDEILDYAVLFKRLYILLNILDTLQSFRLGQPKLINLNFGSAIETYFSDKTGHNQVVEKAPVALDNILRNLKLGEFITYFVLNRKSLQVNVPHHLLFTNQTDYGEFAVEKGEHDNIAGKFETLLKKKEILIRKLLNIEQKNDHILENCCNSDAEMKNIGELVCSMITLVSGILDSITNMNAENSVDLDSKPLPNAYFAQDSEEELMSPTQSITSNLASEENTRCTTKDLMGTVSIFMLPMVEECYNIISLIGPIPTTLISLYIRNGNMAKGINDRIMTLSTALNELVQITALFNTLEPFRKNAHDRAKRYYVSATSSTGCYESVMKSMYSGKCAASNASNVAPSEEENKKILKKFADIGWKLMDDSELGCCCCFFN
# Experiment: PBM E-score (8-mer binding enrichment) (E-score (-0.5 to 0.5)); higher = stronger / more preferred TF binding
# Details: protein concentration: 200 nM; construct: GST-full length
# Outline: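 Full-length yeast transcription factors or their DNA-binding domains, GST-tagged and expressed with PURExpress, were applied at about 100-200 nM to universal all-10-mer Agilent arrays. These arrays had been made double-stranded by primer extension on fresh or once-stripped slides. Detection used fluorescent anti-GST, normalisation used masliner, and E-scores for ungapped eight-base words pooled with reverse complements came from the Universal PBM Analysis Suite.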
row,Sequence,PBM E-score
1,ACGTTCTA,-0.0975
2,AAGTTGAG,0.0874
3,GCGATTAA,0.19
4,GAGCCCAC,-0.27
5,AATTATTC,0.423
6,AGTCCTTA,-0.049
7,GATATACA,0.144
8,CATTCGCG,0.0443
9,AATAATGG,0.162
10,AGGGAAAT,0.00233
11,AAAATACA,0.254
12,GCGGAACA,0.265
13,ATTAACCG,0.295
14,ATAATACA,0.305
15,AATAGGGG,-0.0543
16,GAGACGCC,-0.0848
17,CCACTTAC,0.0573
18,AAGCGACG,-0.285
19,AAATACTA,0.224
20,CGGAAGAA,0.462
21,CCCATCAA,0.101
22,TATGTTAA,0.238
23,CACAGCCA,-0.174
24,GTACCCAC,-0.116
25,GAAATTGC,0.0471

row,Sequence,PBM E-score
1,TTGATAAA,0.368
2,ATCTTTGG,0.0693
3,ATAATCTC,0.293
4,AAGAAAAT,0.331
5,AGATGTCC,0.0719
6,CAGGCAAC,-0.0967
7,AATCTTCG,0.0477
8,GACCGGTC,-0.181
9,GAATAAGA,0.0352
10,GTAATATA,0.299
11,AACTTGAG,-0.167
12,ATTTTGTG,0.291
13,ATATATAA,0.332
14,CCTGAATA,0.186
15,CTTCCGAA,0.208
16,GTTAAAGA,0.182
17,TAATATAA,0.379
18,ATAGTTCA,0.202
19,AATAAATA,0.378
20,GAAAGTTA,0.218
21,CCCATCCC,-0.23
22,CCCCAAGA,-0.0572
23,GAATATAA,0.131
24,GAGGAAAA,0.199
25,AATTGTCA,0.139

row,Sequence,PBM E-score
1,AAAATAGT,0.225
2,GCTGAGGA,-0.194
3,AATAGTAT,0.293
4,AAATAAAA,0.233
5,GGAACATA,0.313
6,AGACAAAT,0.129
7,GATAAGTA,0.205
8,GGGTCCTA,-0.279
9,CTAAGGGA,0.0981
10,CTATTTTC,0.284
11,CAATATTG,0.199
12,ATAAATAT,0.396
13,CAAGGTGA,-0.103
14,CTTCCATC,-0.00237
15,ATTCCACC,0.208
16,AAAAACCG,0.134
17,GCCTTTCC,-0.254
18,TTATTAAA,0.283
19,CATGCGAG,-0.217
20,ACCAAAAC,0.0839
21,AATTAATC,0.341
22,AGCCCAAT,-0.125
23,AATATCAA,0.233
24,CGATTGGC,-0.0233
25,ACTCTTCC,-0.0223

row,Sequence,PBM E-score
1,CTTCGGAA,0.243
2,GAAATTAC,0.255
3,ATAAAGAA,0.291
4,GTTAATTA,0.266
5,AGGAACAA,0.402
6,AAAATATA,0.28
7,AGCGTCCA,-0.13
8,ACAATAAC,0.246
9,ATTCTAGC,0.0909
10,GCGAGACA,-0.0827
11,GATCTTCC,0.33
12,AATGCCAA,0.112
13,AAATCCGA,0.12
14,AGGAAGAC,-0.214
15,CAGGTCGA,0.141
16,ACGACGTA,0.0878
17,AAATAACG,0.232
18,ACGCCCTG,-0.16
19,ATTATCCG,0.469
20,CCCCTTCG,-0.317
21,ACGGATAT,0.192
22,AATCGTCA,-0.0213
23,AGCCACGA,-0.228
24,AAAATTTT,0.293
25,AAAATCAA,0.221

row,Sequence,PBM E-score
1,AACGACAA,0.175
2,AGAAATAG,0.227
3,GCTACAAC,0.0399
4,CACATATA,0.0859
5,TGGGAAAA,0.316
6,GGAAATCC,-0.00538
7,GGAGGGAC,-0.188
8,GGATTAAC,0.441
9,TTGAAAAA,0.237
10,GCATGATA,0.109
11,ATTTTTGC,0.308
12,ACTACTGG,0.017
13,CATCGTAC,0.0156
14,TAGAAAGA,-0.0722
15,AGATCTTG,-0.00564
16,ATGATTCA,0.127
17,GAGTAGTA,0.163
18,AAAGGAAA,0.303
19,CGTGACAC,-0.127
20,GTGTTCCA,-0.0466
21,TGAATAAA,0.195
22,GATTGTTA,0.0997
23,GTGTGTTA,0.292
24,CACCGACG,-0.0189
25,GACTAATC,0.0103

row,Sequence,PBM E-score
1,AGAGCGTC,-0.081
2,GATAAAAA,0.278
3,ACTTTAGG,-0.0326
4,CCTAAAAG,-0.226
5,GCGGGGAC,-0.22
6,TGGAGAAA,0.133
7,AGCAAGCC,-0.126
8,ATTTTTGG,0.0437
9,ATAAATCA,0.223
10,CTTATCCA,0.0666
11,CAATAGTA,0.168
12,AATTACTA,0.234
13,ATTTTGTA,0.246
14,TCGTTGAA,0.122
15,AATAGTTC,0.294
16,AGAACAAG,0.212
17,ATAATCCC,0.189
18,GGATAAAA,0.397
19,TAGGAAAA,0.229
20,CGGAAATA,0.433
21,AATTAACC,0.158
22,AATGCATG,0.0293
23,TGCTATAA,0.0493
24,GACGCAGA,-0.127
25,ACTCCTCA,-0.135

row,Sequence,PBM E-score
1,ATACAAAT,0.252
2,AAAGAGAC,-0.0019
3,ACTTGATG,0.218
4,GGTCCGAA,-0.0173
5,AGGGATCA,0.169
6,AAACTTAT,0.379
7,ATTTAATC,0.352
8,ACGGTATG,-0.0502
9,AGGAAAAA,0.431
10,GAGCTGTA,-0.11
11,AAATATTC,0.37
12,CGGATATC,0.0386
13,CCTCCAGG,-0.322
14,ACCCTACT,0.0025
15,ACTTATAC,0.244
16,ATCGAATC,0.0745
17,GCTGCCCA,-0.153
18,AAAAAAAG,0.273
19,CTCCTCGC,-0.257
20,ACTATCCG,0.16
21,GTTTTCAA,0.146
22,GATATATA,0.289
23,GAGTAATC,0.132
